Only some compounds are listed: those with a hit (about 7.1% of all), similar ones and a draw of the others.
MCF10A rerep = induces DNA re-replication in MCF 10a normal breast cells; MCF 10A DNA re-replication, Hoechst nuclear intensity, 48 h; Potency, µM (top dose mostly 46.1 µM), for inactives: top-dose activity, positive = re-replication, most hits filed as activators; 2.9% of 350,000 active; AID 624296; also: potency is read from the fitted curve at half-maximal effect; % of control where 0% means no effect; nearly all actives have a fitted effect of over 50% in size
PINK1 modulator = PINK1 expression modulation. PINK1 immunofluorescence, high-content cytometry, 24 h. Potency, µM (top dose mostly 76.6 µM), for inactives: at the highest dose activation (PINK1 increase), actives largely listed as activators. 0.2% of 410,000 active; active = well fitted activation curve with a large enough effect; inconclusive = small, poorly fitted or top-dose-only effect; cell line not stated here; also: potency is read from the fitted curve at half-maximal effect; % of control where 0% means no effect; nearly all actives have a fitted effect of over 65% in size
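Readout is PINK1 immunofluorescence, quantified alongside mitochondrial, cell and nuclear markers by laser-scanning microplate cytometry. Cells from a stable line were exposed to compound titrations (5 concentrations) for 24 hours, with CCCP controls.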
ATXN2 expr inh = inhibitors of ATXN2 expression; AID 1745845; Potency, µM (top dose mostly 57 µM), for the others: at the top dose activity change, negative = inhibition, usual class: inhibitors; 0.72% of 360,000 active; HEK-293 ATXN2-luciferase reporter, luminescence, 24 h; also: potency is read from the fitted curve at half-maximal effect; % is scaled to controls: 0 for no effect and ±100 for the full control effect; nearly all actives have a fitted effect of over 55% in size
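qHTS (up to 57 uM final) was run with 24 h compound exposure of reporter cells at 37 °C. Each well was multiplexed: SteadyGlo luminescence measured ATXN2-luciferase expression after a fluorogenic Gly-Phe-AFC viability readout (25 uM final).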
S2 tox = cell viability loss in ATXN counter-screen | Potency, µM (highest dose often 56.7 µM), hits mostly cytotoxic | AID 651635 | 0.49% of 400,000 active | S2 cells (HEK-293 line with an ATXN2-luciferase reporter) viability, CellTiter-Fluor protease fluorescence, 24 h; also: potency is read from the fitted curve at half-maximal effect; nearly all actives have a fitted effect of over 40% in size
IL1B secr inh = inflammasome signaling inhibition, IL-1 beta readout; activity change, % at 57.5 µM; 4.7% of 360,000 active; THP-1 LPS/ATP IL-1B secretion, AlphaLISA, 16 h; hits give low values; in the data active = activity change below about -50%; inconclusive = mostly about -30% to -49%; also: % is scaled to controls: 0 for no effect and ±100 for the full control effect
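Secreted IL-1B measured by AlphaLISA bead assay after 16 h compound exposure of THP-1 cells; compounds (final up to 57.5 uM) added 1 h before LPS (250 ng/mL) and ATP (1.25 mM) stimulation; lower signal means less secretion.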
SW480 rerep = inducers of DNA re-replication in SW480 colon cancer cells | Potency, µM (highest dose often 46.1 µM), for inactives: at the highest dose re-replication activation, most hits filed as activators | SW480 DNA re-replication, Hoechst DNA content imaging, 48 h | 1.8% of 340,000 active | AID 624297; also: potency is read from the fitted curve at half-maximal effect; % of control where 0% means no effect; nearly all actives have a fitted effect of over 55% in size
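Compounds, transferred as 23 nL by pin tool, were incubated with cells for 48 hr; DNA content per nucleus was then quantified by Hoechst staining and fluorescence plate imaging.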
An asterisk follows results filed as active; i = inactive; ? = inconclusive; · = no result given; [ ] = remark or other dose. Unless noted, calls follow the shape of the dose curve; as a rule, active = well fitted curve in the direction sought with a large enough effect; inconclusive = small, poorly fitted or top-dose-only effect, or another doubt; inactive = no such curve, though single readings can be large; an effect the other way counts as inactive or inconclusive.

SMILES | MCF10A rerep | PINK1 modulator | ATXN2 expr inh | S2 tox | IL1B secr inh | SW480 rerep
Cc1ccc(-n2nc3c(N4CCC(C(=O)NCCc5ccccc5)CC4)nnc(C)c3c2C)cc1 | · | -0.6% | -21.5% | i | · | ·
O=C1C(O)=CC(=C(c2ccccc2)c2ccccc2)c2ccccc21 | ? | 17.2% | 0.0% | ? | -91.8* | ?
O=C(N/N=C/c1ccc2c(c1)OCO2)c1ccc(NS(=O)(=O)c2cccs2)cc1 | 10.0% | -2.0% | 23.6% | i | -60.2* | ?
Cc1ccc(C(=O)O)cc1-c1ccc(/C=C2\SC(=O)N(CC(=O)Nc3ccccc3)C2=O)o1 | 23.1µM* | 0.2% | -10.1%[11.3 µM] | · | -0.4 | -26.0%
Cc1ccc2c(c1)CN(CCNC(=O)c1n[nH]c3c1CCCC3)CC(C)O2 (configuration not stated) | · | -0.7% | · | i | · | ·
O=C(/C=C/c1cccnc1)c1ccc([N+](=O)[O-])cc1 | ? | -1.8% | -28.9% | i | -20.7 | ?
COc1ccc(/C=N/n2cc(-c3ccccc3)nc2N)cc1 | 23.1µM* | 9.3% | -1.2% | ? | 9.4 | ?
C[C@]12c3[nH]c4ccc(Cl)cc4c3CCN1C(=O)[C@@H](CC(=O)NCc1ccco1)C[C@@H]2C(=O)N1CCCCC1 | 3.8% | 3.5% | -38.5% | ? | -55.0* | 12.8%
CCc1nnc(N/N=C/c2ccc(N3CCC(C)CC3)c([N+](=O)[O-])c2)n1N | ? | 10.9% | -21.9% | i | 59.4 | ?
CCOc1cc(-c2cc(-c3ccccc3)nc(N)c2C#N)ccc1O | ? | ? | 23.9% | i | ? | ?
CSc1ccc(C(=O)/C=C/c2ccc(N)cc2)cc1 | 23.1µM* | -1.3% | 112.2% | i | -99.4* | ?
Cc1ccc(S(=O)(=O)N(C)CCN(C)S(=O)(=O)c2ccc(C)cc2)cc1 | 9.5% | 1.7% | 3.9% | i | 4.6 | -2.6%
CCN(CC(=O)Nc1ccccc1C(F)(F)F)C(=O)c1ccc2c(c1)NC(=O)C(C)S2 (configuration not stated) | · | 0.0% | · | i | 20.3 | ·
CC(C)(O)C#Cc1ccc(C(=O)Nc2ccc3c(c2)OCO3)s1 | 8.7% | 3.1% | 4.9% | i | -52.5* | 4.1%
O=C(Cc1cccc2ccccc12)N/N=C/c1ccc2cccc(O)c2n1 | ? | 7.7% | ? | i | 29.6 | 10.9%
O=C(N/N=C/c1ccc([N+](=O)[O-])cc1)c1ccc(NS(=O)(=O)c2cccs2)cc1 | -2.1% | -0.4% | · | ? | -14.4 | -9.4%
Cc1nn(Cc2c(Cl)cccc2Cl)c(C)c1NC(=O)c1cn(-c2ccccc2)nc1-c1ccccc1 | 4.47µM* | 1.8% | 12.6µM* | 12.6µM* | 27.9 | 8.2µM*
COc1ccccc1C=CC(=O)C=Cc1ccccc1OC | 3.26µM* | -5.6% | 16.8µM* | · | -104.3* | 8.2µM*
C[C@H](CO)N1C[C@H](C)[C@@H](CN(C)S(=O)(=O)c2ccccc2C#N)OCc2cn(nn2)CCCC1=O | · | 3.2% | 5.6% | i | 7.3 | ·
CCOc1ccccc1Nc1nc(-c2cccnc2)cs1 | 7.1% | -1.2% | 13.4% | i | -59.3* | -2.0%
C[C@]12CC[C@@H]3c4ccc(O)cc4CC[C@H]3[C@@H]1CCC2OC(=O)CCC1CCCC1 (some centres not stated) | 23.7µM* | · | · | · | · | ?
Cc1c(Cl)cccc1NC(=O)c1ccc(NC(=O)N2CCSc3ncccc32)cc1 | · | 2.2% | · | · | · | ·
Nc1nc(SCC(=O)Nc2cc(Cl)ccc2Cl)n[nH]1 | 2.2% | -3.6% | 1.9% | i | 47.7 | 14.1%
COc1ccc(S(=O)(=O)NCCc2nnc3ccc(SCC(=O)Nc4ccc(C(F)(F)F)cc4)nn23)cc1 | · | 0.7% | · | · | · | ·
CCCCc1ccc(NC(=O)CSc2nc(=O)n(CCN(C)C)c3c2CCC3)cc1 | ? | -2.8% | -11.6% | ? | -72.3* | ?
CSc1ncc(C(=O)NCc2ccc(Cl)cc2)c(C(F)(F)F)n1 | · | 14.6% | -6.6% | ? | · | ·
